Assay results from PubChem BioAssay (NCATS).
Results filed as inconclusive are left out. A number with no mark means an inactive call. Calls of active or inactive are those of the source. The call rests on the fitted dose curve; in most records, active means well fitted cell-killing curve with a large enough effect; inconclusive means small, poorly fitted or top-dose-only effect, or effect the other way; inactive means no such curve, though single readings can be large or run the other way. Non-standard residues stand in square brackets, D forms with d. Residues, ends and D or L forms follow the SMILES beside them. *: point of attachment. Nva = CCC[C@H](N)C(=O)O; Cbz = O=C(OCc1ccccc1)*

Tests used:
[1] = Quantitative High-Throughput drug screen in 47 multiple myeloma cell lines against the NCATS MIPE library collection: OCIMY5_PLB cell viability assay (AID 1918988); further: nearly all actives have a fitted effect of over 65% in size
Method in brief: (§1)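 500 cells/well; MIPE 4.0 drugs pin-transferred; 48 h, 37C, 5% CO2. CellTiter-Glo, 5 min RT, luminescence. Controls: DMSO 100%, media 0%.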

[2] = Quantitative High-Throughput drug screen in 47 multiple myeloma cell lines against the NCATS MIPE library collection: OPM1_PLB cell viability assay (AID 1918989); further: nearly all actives have a fitted effect of over 40% in size
Method in brief: as §1

[3] = Quantitative High-Throughput drug screen in 47 multiple myeloma cell lines against the NCATS MIPE library collection: U266_ATCC cell viability assay (AID 1919864); further: nearly all actives have a fitted effect of over 35% in size;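 on viability (% of DMSO control): 0% = media-only wells without cells and 100% = DMSO-only wells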
Method in brief: as §1

[4] = Quantitative High-Throughput drug screen in 47 multiple myeloma cell lines against the NCATS MIPE library collection: XG6_PLB cell viability assay (AID 1919865); further: nearly all actives have a fitted effect of over 40% in size
Method in brief: as §1

[5] = Quantitative High-Throughput drug screen in 47 multiple myeloma cell lines against the NCATS MIPE library collection: XG1_PLB cell viability assay (AID 1919866); further: nearly all actives have a fitted effect of over 35% in size
Method in brief: as §1

[6] = Quantitative High-Throughput drug screen in 47 multiple myeloma cell lines against the NCATS MIPE library collection: VP6_DJ cell viability assay (AID 1919867); further: nearly all actives have a fitted effect of over 40% in size
Method in brief: as §1

[7] = Quantitative High-Throughput drug screen in 47 multiple myeloma cell lines against the NCATS MIPE library collection: UTMC2_PLB cell viability assay (AID 1919868); conditions: CellTiter-Glo ATP luminescence, 48 h; viability (% of DMSO control): at 45.8 µM (top of the series); further: nearly all actives have a fitted effect of over 55% in size;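 on viability (% of DMSO control): 100% = DMSO-only wells and 0% = media-only wells without cells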
Method in brief: as §1

[8] = Quantitative High-Throughput drug screen in 47 multiple myeloma cell lines against the NCATS MIPE library collection: PE2_PLB cell viability assay (AID 1919869); further: nearly all actives have a fitted effect of over 35% in size
Method in brief: as §1

[9] = Quantitative High-Throughput drug screen in 47 multiple myeloma cell lines against the NCATS MIPE library collection: SKMM1_PLB cell viability assay (AID 1919863); conditions: SKMM1 myeloma viability, CellTiter-Glo ATP, 48 h; viability: hits give low values; further: nearly all actives have a fitted effect of over 35% in size
Method in brief: as §1
Potency means the concentration at half of the fitted maximal effect.

Row | SMILES | Potency [1] | Potency [2] | Potency [3] | Potency [4] | Potency [5] | Potency [6] | Potency [7] | Potency [8] | Potency [9] | viability [9] [%]
1 | O=C(CCCCCCC(=O)Nc1cccnc1)NO | 3.32 µM (active) | 4.18 µM (active) | 4.69 µM (active) | 11.8 µM (active) | 3.72 µM (active) | 1.48 µM (active) | 0.935 µM (active) | 7.43 µM (active) | – | –
2 | Cc1cnc(Nc2ccc(CN3CCOCC3)cc2)nc1Nc1cccc(S(=O)(=O)NC(C)(C)C)c1 | 1.87 µM (active) | 0.935 µM (active) | – | 1.18 µM (active) | 0.935 µM (active) | 1.32 µM (active) | 0.743 µM (active) | 1.66 µM (active) | 5.26 µM (active) | –
3 | C[C@@H](NCc1cc2ccccc2[nH]1)c1cccc2ccccc12 | inactive | inactive | inactive | inactive | – | inactive | – | – | – | 132
4 | COc1cccc2c1C(=O)c1c(O)c3c(c(O)c1C2=O)C[C@@](O)(C(=O)CO)C[C@@H]3O[C@H]1C[C@H](N)[C@H](OC2CCCCO2)[C@H](C)O1 (some centres not stated) | 2.09 µM (active) | 16.6 µM (active) | – | 0.662 µM (active) | 1.87 µM (active) | 5.26 µM (active) | 0.166 µM (active) | 1.18 µM (active) | 2.64 µM (active) | –
5 | CS(=O)(=O)N1CCc2c(-c3cnc(N)nc3)nc(N3CCOCC3)nc21 | 0.332 µM (active) | 0.332 µM (active) | 0.296 µM (active) | 0.743 µM (active) | 0.372 µM (active) | 0.418 µM (active) | 0.001 µM (active) | 0.296 µM (active) | – | –
6 | CC(C)C[C@H](NC(=O)CNC(=O)c1cc(Cl)ccc1Cl)B1OC(=O)CC(CC(=O)O)(C(=O)O)O1 (some centres not stated) | 0.0264 µM (active) | 0.0372 µM (active) | – | 0.0264 µM (active) | 0.0418 µM (active) | 0.0296 µM (active) | 0.526 µM (active) | 0.0296 µM (active) | 0.209 µM (active) | –
7 | Cc1ccc([N+](=O)[O-])cc1S(=O)(=O)N(C)N=Cc1cnc2ccc(Br)cn12 | 0.0187 µM (active) | 0.0083 µM (active) | 0.0209 µM (active) | – | – | – | – | 0.0074 µM (active) | 0.0526 µM (active) | –
8 | Cc1nc(NC(=O)N2CCC[C@@H]2C(N)=O)sc1-c1ccnc(C(C)(C)C(F)(F)F)c1 | 0.935 µM (active) | 2.96 µM (active) | 8.33 µM (active) | 1.87 µM (active) | 3.32 µM (active) | – | – | 4.69 µM (active) | 6.62 µM (active) | –
9 | CC[C@H](CC[C@@H](C)[C@H]1CC[C@H]2[C@@H]3CC=C4C[C@@H](O)CC[C@]4(C)[C@@H]3CC[C@]12C)C(C)C | inactive | inactive | inactive | inactive | inactive | – | – | inactive | – | –
10 | CCC[C@H]1C[C@H](C(=O)N[C@@H]([C@@H]2O[C@@H](SC)[C@@H](O)[C@@H](O)[C@@H]2O)[C@H](C)Cl)N(C)C1 | inactive | inactive | – | inactive | inactive | inactive | – | inactive | – | –
11 | COc1cccc2c1C(=O)c1c(O)c3c(c(O)c1C2=O)C[C@@](O)(C(=O)CO)C[C@@H]3O[C@H]1C[C@H](N)[C@@H](O)[C@H](C)O1 | 0.526 µM (active) | – | 1.32 µM (active) | 0.148 µM (active) | 0.526 µM (active) | 0.935 µM (active) | 0.118 µM (active) | 0.148 µM (active) | 0.935 µM (active) | –
12 | c1ccc2c(Oc3nc(Nc4ccc(N5CCOCC5)cc4)c4ncn(C5CCCCC5)c4n3)cccc2c1 | 18.7 µM (active) | inactive | – | – | 18.7 µM (active) | 14.8 µM (active) | – | inactive | – | –
13 | CC[C@H]1OC(=O)[C@H](C)[C@@H](O[C@H]2C[C@@](C)(OC)[C@@H](O)[C@H](C)O2)[C@H](C)[C@@H](O[C@@H]2O[C@@H](C)C[C@H](N(C)C)[C@@H]2O)[C@](C)(O)C[C@@H](C)C(=O)[C@H](C)[C@@H](O)[C@]1(C)O | inactive | inactive | – | – | 4.18 µM (active) | inactive | – | – | – | –
14 | CCCCOc1ccc(C(=O)Nc2ccc(F)cc2F)cc1 | inactive | inactive | – | inactive | inactive | 7.43 µM (active) | – | inactive | – | –
15 | Nc1nc2c(c(=O)[nH]1)N(C=O)[C@H](CNc1ccc(C(=O)N[C@@H](CCC(=O)O)C(=O)O)cc1)CN2 | inactive | inactive | – | inactive | inactive | inactive | – | inactive | – | –
16 | C=CC[C@@H]1C=C(C)C[C@H](C)C[C@H](OC)[C@H]2O[C@@](O)(C(=O)C(=O)N3CCCC[C@H]3C(=O)O[C@H](C(C)=C[C@@H]3CC[C@H](O)[C@H](OC)C3)[C@@H](C)[C@@H](O)CC1=O)[C@@H](C)C[C@@H]2OC | 0.662 µM (active) | – | 1.32 µM (active) | 1.48 µM (active) | 2.35 µM (active) | 0.833 µM (active) | 2.96 µM (active) | 2.64 µM (active) | 1.18 µM (active) | –
17 | CCNC(=O)Nc1ccc(-c2nc3c(c(N4CCOC[C@H]4C)n2)CCN(C2COC2)C3)cc1 | 1.66 µM (active) | – | 6.62 µM (active) | 0.935 µM (active) | 0.526 µM (active) | 1.05 µM (active) | 1.18 µM (active) | 1.18 µM (active) | 0.935 µM (active) | –
18 | CCCCCCCCCCCCc1ccc(S(=O)(=O)Nc2nncs2)cc1 | inactive | inactive | inactive | inactive | – | inactive | inactive | 8.33 µM (active) | – | –
19 | C[N+]1(C)[C@@H]2C[C@@H](OC(=O)C(O)(c3cccs3)c3cccs3)C[C@H]1[C@@H]1O[C@@H]12 | inactive | inactive | inactive | inactive | inactive | – | inactive | inactive | – | –
20 | CN(C)CCN1C(=O)c2cccc3cc(N)cc(c23)C1=O | 23.5 µM (active) | – | 18.7 µM (active) | 14.8 µM (active) | 16.6 µM (active) | 14.8 µM (active) | 5.9 µM (active) | 20.9 µM (active) | 18.7 µM (active) | –
21 | CC1(C)O[C@@H]2C[C@H]3[C@@H]4CCC5=CC(=O)C=C[C@]5(C)[C@@H]4[C@@H](O)C[C@]3(C)[C@]2(C(=O)CO)O1 | 0.118 µM (active) | 7.43 µM (active) | inactive | inactive | – | 18.7 µM (active) | – | inactive | – | –
22 | CCC[C@@H](C=O)NC(=O)[C@H](CC(C)C)NC(=O)[C@H](CC(C)C)NC(=O)OCc1ccccc1 (Cbz-Leu-Leu-[Nva]-aldehyde) | 0.935 µM (active) | – | 0.372 µM (active) | 0.264 µM (active) | 0.372 µM (active) | 0.235 µM (active) | 1.48 µM (active) | 0.418 µM (active) | 1.87 µM (active) | –
23 | C[C@@H]1[C@H](C)CC[C@]2(C(=O)O)CC[C@]3(C)C(=CC[C@@H]4[C@@]5(C)C[C@@H](O)[C@H](O)[C@@](C)(CO)[C@H]5CC[C@]43C)[C@@H]12 | inactive | inactive | – | inactive | inactive | inactive | inactive | inactive | – | –
24 | CCN1CCN(C(=O)N[C@H](C(=O)N[C@@H]2C(=O)N3C(C(=O)O)=C(CSc4nnnn4C)CS[C@@H]23)c2ccc(O)cc2)C(=O)C1=O | inactive | inactive | – | – | inactive | – | – | – | – | –
25 | CC(=O)OCC(=O)[C@@]1(O)CC[C@H]2[C@@H]3CCC4=CC(=O)CC[C@]4(C)[C@@H]3C(=O)C[C@@]21C | inactive | – | inactive | inactive | inactive | – | – | inactive | – | 120
